Measured values from PubChem BioAssay AID1224864 (Chung Lab, Department of Pediatrics, Emory University, 2016).
Screen size: about 2,000 compounds; about 20 (1%) were called active. How the calls were made is not given here. Many of the other results were omitted from the sample, so actives are more common in it than they were.

target: Cystic fibrosis transmembrane conductance regulator (Homo sapiens) (UniProt P13569); assay: correctors of F508del-CFTR surface localization, primary screen, imaging, HeLa, high-content microscopy, immunofluorescence (AID 1224864); conditions: PM immunofluorescence imaging, 24 h, at 10 µM, stronger effect = higher value; total CFTR intensity: measured here: total cellular F508del-CFTR signal unless noted;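 further: HeLa cells stably expressing F508del-CFTR stained with 3G11 antibody against NBD1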;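 on plasma membrane CFTR intensity: mean immunofluorescence in a thin cell-margin band taken as plasma membrane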
Sequence (P13569 whole entry, looked up, stated change not applied): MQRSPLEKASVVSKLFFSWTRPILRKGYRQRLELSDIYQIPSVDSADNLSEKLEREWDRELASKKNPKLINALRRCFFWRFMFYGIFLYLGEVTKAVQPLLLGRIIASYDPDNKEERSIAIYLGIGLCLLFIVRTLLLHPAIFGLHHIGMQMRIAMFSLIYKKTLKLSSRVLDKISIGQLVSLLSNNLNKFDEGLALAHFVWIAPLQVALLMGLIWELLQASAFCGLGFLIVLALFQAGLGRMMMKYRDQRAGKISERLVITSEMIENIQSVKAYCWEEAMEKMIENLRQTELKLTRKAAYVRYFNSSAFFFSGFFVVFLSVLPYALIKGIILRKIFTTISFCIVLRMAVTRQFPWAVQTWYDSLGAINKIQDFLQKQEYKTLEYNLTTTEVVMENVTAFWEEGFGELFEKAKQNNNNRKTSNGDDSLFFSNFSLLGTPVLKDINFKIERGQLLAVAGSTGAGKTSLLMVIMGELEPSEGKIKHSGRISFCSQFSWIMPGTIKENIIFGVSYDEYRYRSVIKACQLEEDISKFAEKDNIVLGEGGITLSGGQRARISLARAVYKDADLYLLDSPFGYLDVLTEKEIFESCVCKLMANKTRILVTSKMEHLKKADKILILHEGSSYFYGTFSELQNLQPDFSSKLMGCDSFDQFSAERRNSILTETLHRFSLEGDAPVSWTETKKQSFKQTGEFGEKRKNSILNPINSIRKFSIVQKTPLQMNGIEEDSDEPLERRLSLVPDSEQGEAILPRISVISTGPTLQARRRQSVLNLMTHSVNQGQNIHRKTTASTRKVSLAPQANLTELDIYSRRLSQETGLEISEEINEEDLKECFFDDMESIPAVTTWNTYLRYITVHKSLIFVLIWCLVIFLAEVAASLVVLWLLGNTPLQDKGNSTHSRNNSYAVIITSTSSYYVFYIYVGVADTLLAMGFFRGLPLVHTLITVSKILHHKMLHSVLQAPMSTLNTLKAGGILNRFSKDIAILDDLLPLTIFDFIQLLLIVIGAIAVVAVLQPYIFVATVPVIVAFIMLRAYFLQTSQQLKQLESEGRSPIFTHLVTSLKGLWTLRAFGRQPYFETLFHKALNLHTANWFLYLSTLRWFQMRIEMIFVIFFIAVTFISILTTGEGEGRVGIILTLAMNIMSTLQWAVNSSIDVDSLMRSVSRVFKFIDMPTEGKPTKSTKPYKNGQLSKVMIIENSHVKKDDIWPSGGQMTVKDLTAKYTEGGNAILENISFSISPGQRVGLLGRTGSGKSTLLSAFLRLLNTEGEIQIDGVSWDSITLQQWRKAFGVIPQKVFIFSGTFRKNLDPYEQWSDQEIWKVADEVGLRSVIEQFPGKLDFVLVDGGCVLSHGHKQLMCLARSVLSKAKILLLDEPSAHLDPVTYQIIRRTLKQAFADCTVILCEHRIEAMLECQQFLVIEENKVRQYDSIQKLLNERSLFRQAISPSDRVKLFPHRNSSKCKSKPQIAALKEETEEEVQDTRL

SMILES	plasma membrane CFTR intensity	total CFTR intensity
CN1CCN(CCCN2c3ccccc3Sc3ccc(Cl)cc32)CC1	57% (inactive)	48%
Clc1ccc(C2NCCc3nc[nH]c32)cc1 (stereo not given)	79% [relative to vehicle wells set at 100] (inactive)	78% [measured here: total cellular F508del-CFTR signal, relative to vehicle wells set at 100]
CC(C)C[C@H]1C(=O)N2CCCC2[C@]2(O)O[C@](NC(=O)[C@@H]3C=C4c5cccc6[nH]cc(c56)CC4N(C)C3)(C(C)C)C(=O)N12 (stereo not given in full)	123% [relative to vehicle wells set at 100] (active)	142% [measured here: total cellular F508del-CFTR signal, relative to vehicle wells set at 100]
CC(C)C(=O)Nc1ccc(S(=O)(=O)N2CC3CC(C2)c2cccc(=O)n2C3)cc1 (stereo not given)	92% (inactive)	96%
CC12CC[C@H]3[C@@H](CCC4(O)C[C@H](O)CCC34/C=N/NC(=O)Cc3ccccc3)C1(O)CCC2C1=CC(=O)OC1 (stereo not given in full)	87% [relative to vehicle wells set at 100] (inactive)	88% [measured here: total cellular F508del-CFTR signal, relative to vehicle wells set at 100]
CC(C)[C@H]1C(=O)N2CCC[C@H]2[C@]2(O)O[C@](NC(=O)[C@@H]3C=C4c5cccc6[nH]cc(c56)C[C@H]4N(C)C3)(C(C)C)C(=O)N12	106% [relative to vehicle wells set at 100] (active)	139% [measured here: total cellular F508del-CFTR signal, relative to vehicle wells set at 100]
CC[C@@H](CO)NC(=O)[C@@H]1C=C2c3cccc4c3c(cn4C)C[C@H]2N(C)C1	78% (inactive)	76%
CC(C)[C@@]1(NC(=O)[C@@H]2C[C@@H]3c4cccc5[nH]cc(c45)C[C@H]3N(C)C2)O[C@@]2(O)[C@@H]3CCCN3C(=O)[C@H](Cc3ccccc3)N2C1=O	50% (inactive)	49%
COP(=O)(OC)C(O)C(Cl)(Cl)Cl (stereo not given)	96% (inactive)	100%
C[C@@]1(CO)[C@H](O)CC[C@@]2(C)[C@H]1CC[C@H]1C[C@@H]3C[C@@]12CC[C@]3(O)CO	75% (inactive)	83%
